PubChem BioAssay (NCATS)
“And” between values parts separate entries of the source, which are not always exact repeats. Equal values may be shown once. Inconclusive results are not listed. Unmarked numbers belong to inactive results. The source made the active and inactive calls. Calls come from the whole dose curve; as a rule, active = well fitted activation curve with a large enough effect in the signal ratio (not every such curve was filed as active); inconclusive = small, poorly fitted or top-dose-only effect, or a change in a side signal; inactive = flat fitted curve, though single readings scatter; the % refers to the signal ratio.

Experiment: qHTS assay for small molecule activators of the p53 signaling pathway (AID 651743); for activation: series mostly up to about 92 µM; % of control where 0% means no effect
Conditions: HCT-116 p53RE-bla, beta-lactamase FRET ratio, 16 h; activation: stronger effect = higher value
Excerpt: National Center for Advancing Translational Sciences [NCATS] NIH Chemical Genomics Center [NCGC] U.S. Environmental Protection Agency [EPA] National Institutes of Environmental Health Sciences [NIEHS] National Toxicology Program [NTP] Assay Overview: p53, a tumor suppressor protein, is activated following cellular insult, including DNA damage and other cellular stresses. The activation of p53 regulates cell fate by inducing DNA repair, cell cycle arrest, apoptosis, or cellular senescence. The activation of p53, therefore, is a good indicator of DNA damage and other cellular stresses. The CellSensor p53RE-bla HCT-116 cell line (Invitrogen) contains a stably integrated beta-lactamase reporter gene under control of the p53 response elements. The activation of the report gene under culture conditions can be detected by fluorescence intensity. This cell line can be used to screen chemicals in a 1536-well plate format and to identify agonists that activate p53 signaling pathway.
Assay Protocol Summary: The p53RE-bla cells were dispensed at 4,000 cells/5 ul/well in 1536-well black wall/clear bottom plates using a Multidrop dispenser. After the assay plates were incubated at a 37 C/5% CO2 incubator for 5 hours, 23 nL of compounds dissolved in DMSO, positive controls or DMSO only was transferred to the assay plate by a pin tool. The plates were incubated at 37 C for 16 hours. After 1 uL of LiveBLAzer B/G FRET substrate was added using a Flying Reagent Dispenser, the plates were incubated at room temperature for 2 hours, and fluorescence intensity was measured by an Envision plate reader.
Potency is the fitted concentration of half-maximal effect.

SMILES	activation	Potency
O=C=NCCCCCCN=C=O	1.63%	
CCCCOC(=O)/C=C\C(=O)OCCCC	5.06%	
CCCCC(CC)C(=O)OCCOCCOCCOC(=O)C(CC)CCCC (stereo not given)	0.679%	
c1ccc(B(c2ccccc2)c2ccccc2)cc1	-0.854%	
CCC(=O)OCCc1ccccc1	-3.48%	
Cc1ccc(S(=O)(=O)C(I)I)cc1	4.66%	
C[Si](Cl)(Cl)[Si](C)(Cl)Cl	0.0231%	
CC(=O)Nc1ccc(N=Nc2cc(C)ccc2O)cc1	-6.18%	
O=S(c1ccc(Cl)cc1)c1cc(Cl)c(Cl)cc1Cl (stereo not given)	3.87%	
C[C@]12CC[C@@H]3c4ccc(O)cc4CC[C@H]3[C@@H]1CC[C@H]2O	23.4%	
CC1(C)C(=O)N(Br)C(=O)N1Cl	2.83%	
C=C(C)C(=O)OCC[N+](C)(C)C	0.0876%	
Cc1nn(C)c(Oc2ccccc2)c1/C=N/OCc1ccc(C(=O)OC(C)(C)C)cc1	9.47%	
CC(C)(C)c1cc(C(C)(C)C)c(O)c(C(C)(C)C)c1	3.15%	
Cc1ccc(N=Nc2c(O)ccc3ccccc23)c([N+](=O)[O-])c1	-4.13%	
CCCCCCCC[Si](OCC)(OCC)OCC	1.43%	
C/C=C/C=C/CCCCCCCO	7.24%	
C[Si](C)(C)N[Si](C)(C)C	1.4%	
Nc1cc(Cl)nc(C(=O)O)c1Cl	1.21%	
CCCCC(CC)COC(=O)/C=C\C(=O)OCC(CC)CCCC (stereo not given)	-1.03%	

SMILES	activation	Potency
C[Si]1(C)N[Si](C)(C)N[Si](C)(C)N1	-5.2%	
Clc1nc(Cl)c(Cl)c(Cl)c1Cl	-0.354%	
CC1(C)C(=O)N(Cl)C(=O)N1Cl	-0.829%	
CCC(=O)C1C(=O)CC(C(=O)O)CC1=O (stereo not given)	2.03%	
CCOCCOCCOC(C)=O	1.91%	
CCOC(=O)CCCCCCCCC(=O)OCC	-5.93%	
O=C(OCC1CCC2OC2C1)C1CCC2OC2C1 (stereo not given)	2.61%	
Cc1ccc(S(=O)(=O)N=C=O)cc1	-3.48%	
CCCCCC1CCC(=O)O1 (stereo not given)	0.985%	
COc1ccc(OC)c(OC)c1	-1.46%	
CCNc1nc(N)nc(Cl)n1	-2.48% and -1.49%	
CN(C)c1nc(=O)n(C2CCC(O)CC2)c(=O)n1C (stereo not given)	2.9%	
CCCCCCCC/C=C\CCCCCCCC(=O)OC	1.64%	
C=CCCCCCCCCCC	-0.565%	
CCCCCCCCCCCCO	-3.58%	
O=[N+]([O-])c1ccc(O)cc1C(F)(F)F		31.6 µM (active)
c1ccc2c(c1)Cc1ccccc1-2	2.83%	
O=C1CCC(C2CCCCC2)CC1	-4.16%	
C=CCCCCCCCCCCCC	-3%	
Cl[Si](Cl)(Cl)c1ccccc1	-5.69%	
